Screening data deposited in PubChem by Buhrlage Lab, Dana-Farber Cancer Institute and Novartis Institutes for BioMedical Research (Cambridge, Mass).
An excerpt weighted towards active compounds, which were near 13% of everything screened.
USP30 inh = blocks human USP30 ubiquitin-rhodamine cleavage | purified USP30, Ub-rhodamine cleavage fluorescence | inhibition, % at 25 µM | 47,000 tested, 5.3% active | AID 1645860
USP7 inh = inhibitors of human USP7 deubiquitinase | Q93009 | purified USP7, Ub-rhodamine cleavage fluorescence | inhibition, % at 20 µM | 47,000 tested, 0.3% active | AID 1645854
USP17 inh = blocks human USP17 ubiquitin-rhodamine cleavage. A8MUK1. purified USP17, Ub-rhodamine cleavage fluorescence, 3 h. inhibition, % at 50 µM. 47,000 tested, 6.5% active
USP10 block = inhibitors of human USP10 deubiquitinase | Q14694 | purified USP10, Ub-rhodamine fluorescence, 60 min | inhibition, % at 20 µM | 47,000 tested, 1.1% active | AID 1645856
USP8 inh = human USP8 deubiquitinase inhibition | purified USP8, Ub-rhodamine cleavage fluorescence, 30 min | inhibition, % at 20 µM | 47,000 tested, 4.2% active | P40818
USP28 block = human USP28 deubiquitinase inhibition. Q96RU2. purified USP28, Ub-rhodamine cleavage fluorescence, 30 min. inhibition, % at 25 µM. 47,000 tested, 3% active. AID 1645857
An asterisk follows results filed as active; i = inactive; nt = no result shown. No stated cut-off is given here; in the data, active means inhibition above about 30%; inactive means the rest.

SMILES | USP30 inh | USP7 inh | USP17 inh | USP10 block | USP8 inh | USP28 block
Cc1nc2c3ccccc3nc(NCc3ccc4c(c3)OCO4)n2n1 | 14 | 4 | 54* | 1 | 9 | 0
CCCCCC(=O)Nc1ncc2c(n1)CC(c1ccc(OC)c(OC)c1)CC2=O (centres undefined) | 4 | -2 | 1 | -2 | 0 | 1
Cc1cc2nc(Nc3ncc4c(n3)CCCC4=O)nc(C)c2cc1C | -8 | 0 | 1 | -1 | 1 | -7
COc1ccc(-c2nnn(CC(=O)Nc3ccccc3)n2)cc1 | 46* | 6 | 49* | 10 | 2 | 39*
Cc1cc(NC(=O)COc2ccc3oc4ccccc4c3c2)no1 | 21 | 4 | 78* | 6 | -2 | 5
Cc1cc2cc(CNC(=O)c3ccccc3C(=O)O)ccc2n1C | -89 | -17 | 5 | -8 | 56* | -19
CNc1nc(C2CCCN(S(=O)(=O)c3c(C)noc3C)C2)nc2c1CCN(C)C2 (centres undefined) | -101 | -5 | -45 | -8 | -19 | -31
Cn1cc(CN[C@H]2[C@H](O)[C@H](O)C[C@@H]2c2ccc(C(F)(F)F)nc2)cn1 | 0 | -9 | 4 | -3 | 42* | 18
CC(C)OCCCN1C(=O)c2[nH]nc(-c3ccccc3O)c2C1c1cccc(Cl)c1 (centres undefined) | 5 | 1 | 27 | 25 | 55* | 4
CCn1nc(-n2cnnc2)c(NC(=O)c2ccc(Cl)cc2)c1C | -4 | 0 | 2 | 1 | 1 | -2
O=C(c1ccc2nc[nH]c2c1)N1CCC2(CC1)Nc1cccnc1NC2=NC1CCCC1 | i | -28 | -196 | -2 | -149 | -160
Cc1cccc(Nc2nc(C)cc(=O)n2CC(=O)Nc2ccccc2)c1 | 30* | 2 | 20 | 12 | 12 | 7
CC(C)c1ccc(NC(=O)C2C3C=CC4(O3)C2C(=O)N(CCCN2CCC(Cc3ccccc3)CC2)C4C(=O)NC2CCCCC2)cc1 (centres undefined) | 36* | -13 | 0 | 3 | -10 | 18
CCCCOc1ccc(-c2cc3c(N4CCN(C(=O)c5ccco5)CC4)nccn3n2)cc1 | -35 | -92 | 24 | -6 | 8 | -4
CN(C)c1cc(C2CCCN2C(=O)c2ccc3n[nH]nc3c2)ccn1 (centres undefined) | 3 | 1 | -3 | 3 | -8 | -5
CCOC(=O)c1cc2c(ccn2-c2ccc(F)cc2)n1CC(=O)Nc1ccc2c(c1)OCCO2 | 30 | 5 | 16 | 37* | 54* | 14
O=C1c2c(O)c(Cl)cc3c2[C@@]2(Oc4ccc(O)c5c4[C@]3(O2)[C@@H]2O[C@@H]2C5=O)[C@@H]2O[C@H]12 | 44* | 82* | 80* | 40* | 27 | 90*
CCn1nc(C)cc1C(=O)N1CCOC2(COCCN(CC3CC3)C2)C1 (centres undefined) | -3 | 5 | -13 | 0 | -79 | 0
COc1ccccc1N1CCN(C(=O)/C=C/c2ccc(OCc3ccc(Br)cc3)cc2)CC1 | 17 | -2 | 13 | 0 | 10 | 9
Cc1cc(NC(=O)c2ccc(C(F)(F)F)cc2)no1 | 40* | 10 | 13 | 11 | 19 | 6
COc1cc2c(cc1OC)C(c1ccccc1)N(Cc1ccno1)CC2 (centres undefined) | 20 | -1 | 0 | 1 | 8 | 3
O=C(NCc1ccccc1Cl)C1CCn2c(nc3ccccc32)C1 (centres undefined) | -3 | -4 | -12 | -3 | -1 | -2
Cn1c(NCc2ccc3c(c2)OCO3)nc(=O)n(-c2ccccc2)c1=O | 16 | 2 | 9 | -1 | 18 | 12
CCc1ccc(Nc2cc(C(=O)NCCCOC(C)C)c3ccccc3n2)cc1 | -34 | 5 | 69* | 7 | 2 | 5
O=C(NCCN1CCCCC1)C1CCCN(c2nc3ncccc3n3cccc23)C1 (centres undefined) | -484 | -42 | -102 | -1 | -74 | -103
SMILES | USP30 inh | USP7 inh | USP17 inh | USP10 block | USP8 inh | USP28 block
O=S(=O)(Nc1ccc(Oc2ccccc2)cc1)c1ccccc1F | 41* | -5 | 34* | 22 | 4 | 32*
Cc1ccc(CC2CCCN(C(=O)CCc3c(C)n[nH]c3C)C2)cn1 (centres undefined) | nt | 2 | -7 | 1 | 5 | nt
O=C(Cn1c(=O)c2sccc2n(Cc2ccc([N+](=O)[O-])cc2)c1=O)NCCc1ccccc1 | 50* | 7 | 26 | 38* | 11 | 16
Cc1sc(NC(=O)Cn2nnc3ccccc32)nc1-c1ccc2c(c1)CCN2C(=O)c1ccccc1F | 3 | 9 | 14 | 56* | 50* | -4
CCOc1cc(CN2CCC(C(=O)NC(C)c3ccccc3)CC2)ccc1O (centres undefined) | 15 | 5 | 3 | 0 | 16 | 10
O=C(c1ccccn1)N1CCC2(CC1)CC1(CO2)Nc2ccccc2-n2cccc21 (centres undefined) | -144 | -14 | 46* | -7 | 77* | -19
CS(=O)(=O)c1ccc(NCCCn2ccnc2)c(F)c1 | 2 | 3 | 7 | -3 | 15 | 4
CCOc1ccc(N2CC(CNS(=O)(=O)c3cccc(F)c3)CC2=O)cc1 (centres undefined) | 0 | -7 | -8 | 0 | 0 | -2
Cc1cccc(-n2nnc(-c3nc(-c4ccc(Cl)cc4)no3)c2N)c1 | -12 | 4 | -8 | -2 | 12 | -14
Cc1ccc(-c2nnc3ccc(SCC(=O)N4CCCc5ccccc54)nn23)cc1 | 30* | -4 | -4 | -1 | -4 | 18
COC(=O)C1C(c2ccc(Cl)cc2Cl)C2(C(=O)c3ccccc3C2=O)C2C=Cc3ccccc3N12 (centres undefined) | i | -151 | -168 | -4 | -245 | -262
COc1cccc(OCC(O)CNc2ccc(Cl)cc2)c1 (centres undefined) | -15 | -80 | 5 | 3 | 37* | -8
Cc1nc(SCC(=O)Nc2ccc(C)c(C)c2)c2oc3ccccc3c2n1 | 12 | 0 | 36* | 0 | 1 | 6
COc1ccccc1N1CCN(C(=O)CSc2cc(=O)n(C)c3ccccc23)CC1 | 32* | 3 | 16 | 0 | -23 | 14
COc1ccc(NC(=O)CSc2cn(CC(=O)N3CCCCCC3)c3ccccc23)cc1OC | 7 | -5 | -10 | 0 | -135 | -8
CS(=O)(=O)c1cccc(C(=O)Nc2nc(-c3ccncc3)cs2)c1 | -9 | 3 | 6 | 4 | -41 | -2
Cc1c(C)n(-c2ccccc2)c2ncn(CC(=O)NCCCc3ccccc3)c(=O)c12 | -1 | -7 | 70* | 3 | 11 | -2
Cc1cc2nc(Sc3nnc4ccccn34)c3ccccc3n2n1 | 18 | 5 | 10 | 0 | 10 | 3
CC1CCN(C(=O)CSc2nc(N)c3c4c(sc3n2)CN(C)CC4)CC1 | -234 | -15 | -37 | -13 | -6 | -38
CC(C(=O)NCc1ccc2c(c1)OCO2)n1nc(-c2ccccc2)c2cc(Cl)ccc21 (centres undefined) | 25 | 6 | 35* | 0 | 2 | 16
COc1ccc(NS(=O)(=O)c2ccc(N3CCCC3)c(NC(=O)/C=C/c3ccccc3)c2)cc1 | 23 | 6 | 36* | -1 | -209 | 20
O=C(COC(=O)C1CCCN1S(=O)(=O)c1ccc(Cl)cc1)Nc1ccc2c(c1)OCO2 (centres undefined) | 33* | 3 | 22 | 8 | 20 | 30
